Experimental data published in PubChem BioAssay (Tox21).
Records with an inconclusive call do not appear. The source made the active and inactive calls. Unless noted, the call rests on the fitted dose curve; in most records, active means well fitted curve in the direction sought with a large enough effect in the repeat runs; inconclusive means weak or mixed curves; inactive means no such curve, though single readings can be large; an effect the other way counts as inactive or inconclusive.

Assays:
[1] = biological target: Aryl hydrocarbon receptor (Homo sapiens) (UniProt P35869); assay: qHTS assay to identify small molecule that activate the aryl hydrocarbon receptor (AhR) signaling pathway (AID 743085); further: nearly all actives have a fitted effect of over 15% in size; further: potency means the concentration at half of the fitted maximal effect;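 on activation: HG2L7.5c1 human HepG2 liver cells with stably integrated DRE-driven firefly reporter; series mostly up to about 70 µM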
Aryl hydrocarbon receptor (Homo sapiens), sequence (P35869 whole entry, looked up): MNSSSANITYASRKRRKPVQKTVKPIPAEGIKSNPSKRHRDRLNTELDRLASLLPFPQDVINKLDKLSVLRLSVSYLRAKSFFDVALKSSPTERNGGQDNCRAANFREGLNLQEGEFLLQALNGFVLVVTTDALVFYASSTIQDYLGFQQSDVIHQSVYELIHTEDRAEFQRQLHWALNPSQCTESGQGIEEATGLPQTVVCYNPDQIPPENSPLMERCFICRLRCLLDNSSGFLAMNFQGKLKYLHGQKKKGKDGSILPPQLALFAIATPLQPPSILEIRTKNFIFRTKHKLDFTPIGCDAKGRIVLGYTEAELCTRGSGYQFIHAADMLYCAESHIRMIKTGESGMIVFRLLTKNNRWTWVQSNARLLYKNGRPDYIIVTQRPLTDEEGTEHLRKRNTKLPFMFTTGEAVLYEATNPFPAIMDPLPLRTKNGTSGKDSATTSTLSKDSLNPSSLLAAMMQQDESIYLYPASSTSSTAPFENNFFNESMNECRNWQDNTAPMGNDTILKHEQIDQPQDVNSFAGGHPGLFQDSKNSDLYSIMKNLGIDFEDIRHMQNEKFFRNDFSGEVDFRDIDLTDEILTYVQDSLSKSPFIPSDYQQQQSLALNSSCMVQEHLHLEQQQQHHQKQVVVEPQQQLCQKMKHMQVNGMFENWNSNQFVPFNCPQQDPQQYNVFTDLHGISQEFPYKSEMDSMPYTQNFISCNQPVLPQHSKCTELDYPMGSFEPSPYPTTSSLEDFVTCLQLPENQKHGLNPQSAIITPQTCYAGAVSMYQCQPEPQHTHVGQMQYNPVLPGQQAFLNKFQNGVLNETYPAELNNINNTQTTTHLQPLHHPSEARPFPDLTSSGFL
Procedure, shortened: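 Luminescence read-out: ONE-Glo reagent, 30 min at room temperature, in HG2L7.5c1 HepG2 reporter cells treated 24 h at 37C. Viability was measured beforehand by CellTiter-Fluor fluorescence after 30 min at 37C.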

[2] = qHTS assay to identify small molecule that activate the aryl hydrocarbon receptor (AhR) signaling pathway - cell viability counter screen (AID 743086);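 further: HepG2 liver cells carrying the AhR DRE luciferase reporter; series mostly up to about 70 µM; nearly all actives have a fitted effect of over 45% in size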
Procedure, shortened: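 Cytotoxicity counter screen: CellTiter-Fluor signal (30 min, 37 C) in 4000 HepG2 cells/well carrying the DRE-luciferase reporter, following 24 h compound exposure at 37 C.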

[3] = biological target: Peroxisome proliferator-activated receptor gamma (Homo sapiens) (UniProt P37231); assay: qHTS assay to identify small molecule agonists of the peroxisome proliferator-activated receptor gamma (PPARg) signaling pathway (AID 743094; active means well fitted activation curve with a large enough effect in the signal ratio in the repeat runs, not every such curve was filed as active; the % refers to the signal ratio)
Peroxisome proliferator-activated receptor gamma (Homo sapiens), sequence (P37231 whole entry, looked up): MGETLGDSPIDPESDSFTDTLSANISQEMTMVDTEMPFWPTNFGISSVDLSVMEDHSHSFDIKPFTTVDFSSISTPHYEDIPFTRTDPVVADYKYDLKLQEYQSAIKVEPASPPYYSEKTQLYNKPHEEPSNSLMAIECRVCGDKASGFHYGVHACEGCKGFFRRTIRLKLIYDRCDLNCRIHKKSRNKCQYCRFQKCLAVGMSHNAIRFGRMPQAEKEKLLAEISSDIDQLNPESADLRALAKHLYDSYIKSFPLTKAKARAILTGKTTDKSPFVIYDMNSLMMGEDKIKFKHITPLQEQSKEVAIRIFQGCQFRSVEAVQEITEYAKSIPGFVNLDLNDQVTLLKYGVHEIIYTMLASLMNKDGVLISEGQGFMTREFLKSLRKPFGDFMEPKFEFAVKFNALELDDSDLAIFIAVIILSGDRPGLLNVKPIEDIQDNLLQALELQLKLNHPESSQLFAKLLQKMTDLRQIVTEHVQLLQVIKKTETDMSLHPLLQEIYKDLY
Procedure, shortened: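 Fluorescence-based beta-lactamase readout in HEK293H PPARg UAS-bla cells after 17 h compound exposure (37C) and 1 h B/G FRET substrate incubation at room temperature.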

[4] = qHTS assay for small molecule agonists of the antioxidant response element (ARE) signaling pathway (AID 743202; active means well fitted activation curve with a large enough effect in the signal ratio in the repeat runs, not every such curve was filed as active; the % refers to the signal ratio)
Procedure, shortened: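 After 16 hours of compound treatment at 37 C, HepG2 cells with a stably integrated ARE-driven beta-lactamase reporter were loaded 2 hours at room temperature with LiveBLAzer B/G FRET substrate and fluorescence intensity measured.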

[5] = qHTS assay for small molecule agonists of the antioxidant response element (ARE) signaling pathway - cell viability counter screen (AID 743203; calls by dose curve; further: nearly all actives have a fitted effect of over 55% in size)
Procedure, shortened: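 Parallel cytotoxicity read-out for the ARE-bla screen: HepG2 reporter cells, 16 hrs with compounds, then CellTiter-Glo luminescence.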

[6] = qHTS assay for small molecule activators of the heat shock response signaling pathway - cell viability counter screen (AID 743209); further: nearly all actives have a fitted effect of over 50% in size
Procedure, shortened: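 To flag cytotoxic compounds, HSE-bla HeLa cells plated at 1500 cells/well were dosed for 5 h at 37 C, followed by the reporter FRET read and then CellTiter-Glo, with luminescence recorded 30 min after reagent addition.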

[7] = qHTS assay to identify small molecule agonists of the peroxisome proliferator-activated receptor delta (PPARd) signaling pathway - cell viability counter screen (AID 743211); further: nearly all actives have a fitted effect of over 55% in size
Procedure, shortened: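 Read-out: CellTiter-Glo luminescence, 30 min RT, measured in the same wells as the beta-lactamase reporter. Cells: GeneBLAzer PPAR delta UAS-bla HEK293H, 3000 cells/well, compound exposure 17 h at 37C.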

[8] = qHTS assay to identify small molecule antagonists of the peroxisome proliferator-activated receptor gamma (PPARg) signaling pathway - cell viability counter screen (AID 743194); further: nearly all actives have a fitted effect of over 55% in size
Procedure, shortened: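 Viability was measured as CellTiter-Glo luminescence in GeneBLAzer PPARg UAS-bla HEK293H cells. These cells had been exposed 17 h at 37 C to compounds together with rosiglitazone at 50 nM final, with the beta-lactamase readout taken in the same wells.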

[9] = qHTS assay for small molecule activators of the heat shock response signaling pathway (AID 743210; active means well fitted activation curve with a large enough effect in the signal ratio in the repeat runs, with a control signal flat, not every such curve was filed as active; the % refers to the signal ratio; further: series mostly up to about 63 µM)
Procedure, shortened: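 Compound exposure lasted 5 h at 37 C in HeLa cells carrying a heat-shock-element-driven beta-lactamase reporter. Read-out: fluorescence intensity after 2.5 h room-temperature loading with LiveBLAzer B/G FRET substrate.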

[10] = biological target: Peroxisome proliferator-activated receptor gamma (Homo sapiens) (UniProt P37231); assay: qHTS assay to identify small molecule antagonists of the peroxisome proliferator-activated receptor gamma (PPARg) signaling pathway (AID 743191; calls by dose curve; further: series mostly up to about 63 µM; nearly all actives have a fitted effect of over 30% in size)
Procedure, shortened: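 Beta-lactamase reporter under UAS control in HEK293H PPARg-bla cells; compound treatment 17 h at 37C. Read-out: fluorescence intensity after 1 h room-temperature incubation with LiveBLAzer B/G FRET substrate.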
On the % scale 0 is the no-effect control and ±100 the full control effect.

C[C@@H]1C[C@H]2[C@@H]3C[C@H](F)C4=CC(=O)C(Cl)=C[C@]4(C)[C@@]3(F)[C@@H](O)C[C@]2(C)[C@@]1(O)C(=O)CO
inactive: Potency [1] | Potency [2] | Potency [3] | Potency [4] | outcome [5] | outcome [6] | outcome [7]

CCCCCCCCCC[N+](C)(C)[O-]
inactive: Potency [1] | Potency [2] | outcome [8] | outcome [5] | outcome [9] | outcome [7]

CC(C)(C)C(=O)c1ccccc1
inactive: Potency [1] | Potency [2] | Potency [4] | outcome [5] | outcome [6] | outcome [9] | outcome [7]

Cc1cccc(C)c1NC(=O)CC12CCCN1CCC2
inactive: Potency [1] | Potency [2] | outcome [8] | outcome [5] | outcome [9] | outcome [7]

CC1=NS(=O)(=O)c2cc(Cl)ccc2N1
inactive: Potency [1] | Potency [2] | Potency [3] | Potency [4] | outcome [5] | outcome [6] | outcome [9] | outcome [7]

Nc1ccn([C@@H]2O[C@H](CO)[C@@H](O)C2(F)F)c(=O)n1
inactive: Potency [1] | Potency [2] | outcome [8] | outcome [5] | outcome [6] | outcome [9] | outcome [7]

Nc1ccccn1
inactive: Potency [1] | Potency [2] | outcome [8] | outcome [5] | outcome [6] | outcome [9] | outcome [7]

CCC(C)(CN(C)C)OC(=O)c1ccccc1 (stereo not given)
inactive: Potency [1] | Potency [2] | Potency [4] | outcome [5] | outcome [6] | outcome [9] | outcome [7]

CC1=C(C/C=C(\C)CCC[C@H](C)CCC[C@H](C)CCCC(C)C)C(=O)c2ccccc2C1=O
active: Potency [1] 26.6 µM
inactive: Potency [2] | Potency [3] | outcome [8] | Potency [4] | outcome [9] | outcome [7]

Nc1ccn([C@@H]2O[C@H](CO)[C@@H](O)C2O)c(=O)n1 (stereo not given in full)
inactive: Potency [1] | Potency [2] | Potency [3] | outcome [5] | outcome [6] | outcome [9] | outcome [7]

CCOCC(C)O (stereo not given)
inactive: Potency [1] | Potency [3] | Potency [10] | outcome [8] | Potency [4] | outcome [5] | outcome [6] | outcome [9] | outcome [7]

CC(C)c1ccc2ncccc2c1
inactive: Potency [1] | Potency [2] | outcome [8] | Potency [4] | outcome [5] | outcome [6] | outcome [9]

NC(N)=NCCN1CCCCCCC1
inactive: Potency [1] | Potency [2] | activity change, negative = cytotoxicity [8] 6.29% [at 0.55 µM] | activation [4] 4.68% [at 0.756 µM] | viability change, negative = cytotoxic [5] -0.232% [at 0.756 µM] | activity change, negative = cytotoxicity [6] -20.4% [at 0.55 µM] | activation [9] -0.075% [at 0.55 µM] | activity change, negative = cytotoxicity [7] 8.58% [at 0.55 µM]

CCCCOC(=O)CCC(C)=O
inactive: Potency [1] | Potency [2] | Potency [3] | Potency [4] | outcome [5] | outcome [6] | outcome [7]

CC(C)=CCC/C(C)=C/C#N
inactive: Potency [1] | Potency [2] | Potency [3] | outcome [5] | outcome [6]
